Several values for one entry are separate records, joined by “and”; a condition that tells them apart may be missing. Identical values can stand only once. This is part of a sample that, as a whole, favours compounds with a hit. Of some 83,000 tested, about 20% had one in any assay.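 96-well plates, one dose, 48 hours. Percent growth reported; active if below 10.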 Unmarked numbers belong to inactive results. Activity calls are given as the source filed them.
Tested on: HL-60(TB) leukemia
Experiment: NCI-60 one-dose screen, 48 h (100 = growth as untreated, 0 = no growth, -100 = all killed)
Settings: 10 µM unless noted

| SMILES | growth |
| --- | --- |
| Cc1ccc(Sc2oc(-c3ccc(C)cc3)nc2[P+](c2ccccc2)(c2ccccc2)c2ccccc2)cc1 | -45% (active) |
| O=C(O)c1c2c(nc3ccccc13)Cc1ccccc1-2 | 92.8% and 112% |
| OC(CC(c1ccccc1)c1cccc2ccccc12)(c1ccccc1)c1ccccc1 (centres undefined) | 99.1% and 101% |
| O=C1c2ccccc2C(=O)c2c1ccc(C(Br)Br)c2Cl | -9.24% (active) |
| CC(=O)N[C@H](C(=O)N[C@@H](CCCNC(=N)N)C(=O)N[C@@H](CCCCN)C(=O)N[C@@H](CCCNC(=N)N)C(=O)N[C@]1(C)CCC/C=C\CCC[C@@](C)(C(=O)N[C@@H](CC(C)C)C(=O)N[C@@H](CC(C)C)C(=O)N[C@@H](CCC(N)=O)C(=O)N[C@@H](CCC(=O)O)C(=O)N[C@@H](CCCNC(=N)N)C(=O)N[C@@H](CCC(=O)O)C(=O)N[C@@H](CC(C)C)C(=O)N[C@H](C(=O)N[C@@H](CCC(=O)O)C(N)=O)C(C)C)NC(=O)[C@H](CCCNC(=N)N)NC(=O)[C@H](CC(C)C)NC1=O)C(C)C | 104% |
| O=C(Cc1ccc(/C=C/C(=O)c2ncc[nH]2)cc1)Nc1ccc(C(F)(F)F)cc1 | -5.94% (active) |
| CCN1CCN(c2cc(C(=O)Nc3nc(-c4cc(OC)c(OC)c(OC)c4)cs3)cc(C(F)(F)F)c2)CC1 | 41.4% |
| CCCC(=O)NC(c1ccc2c(c1)OCO2)c1ccc2cccnc2c1O (centres undefined) | -47.7% (active) |
| N#Cc1ccc(-c2ccc3c(c2)NC(=O)/C3=C\c2ccc[nH]2)cc1 | 101% |
